In the library only some 2.8% were active in any assay of this set; here they are far more common.
Pol beta inh: DNA polymerase beta (human) inhibition; Pol beta primer extension/strand displacement, fluorescence kinetic; AID 485314; actives 1.3% (n = 340,000); P06746; Potency, µM (doses to about 114 µM), without a hit: at the top dose activity change, negative = inhibition, usual class: inhibitors; note: potency is the fitted concentration of half-maximal effect; % is set by controls: 0 for no effect and ±100 for the full control effect
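Pol beta (10 nM) and compounds were preincubated 15 min at room temperature, then 50 nM substrate (final) started primer extension/strand displacement. Reads were taken at 0 and 10 min; concentration-response data were fitted to a four-parameter Hill equation.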
PI5P4Ka inh: PI5P4K alpha (human) kinase inhibition; P48426; PI5P4Kalpha enzyme, ADP-Glo luminescence, 60 min; stronger effect = lower value; max response, %; actives 1.2% (n = 330,000); AID 652105; active = max response of -50% or lower; inconclusive = between -30% and -50%; inactive = -30% or higher; note: value at the top dose of about 77 µM; % is set by controls: 0 for no effect and ±100 for the full control effect
Target sequence (P48426 whole entry, looked up): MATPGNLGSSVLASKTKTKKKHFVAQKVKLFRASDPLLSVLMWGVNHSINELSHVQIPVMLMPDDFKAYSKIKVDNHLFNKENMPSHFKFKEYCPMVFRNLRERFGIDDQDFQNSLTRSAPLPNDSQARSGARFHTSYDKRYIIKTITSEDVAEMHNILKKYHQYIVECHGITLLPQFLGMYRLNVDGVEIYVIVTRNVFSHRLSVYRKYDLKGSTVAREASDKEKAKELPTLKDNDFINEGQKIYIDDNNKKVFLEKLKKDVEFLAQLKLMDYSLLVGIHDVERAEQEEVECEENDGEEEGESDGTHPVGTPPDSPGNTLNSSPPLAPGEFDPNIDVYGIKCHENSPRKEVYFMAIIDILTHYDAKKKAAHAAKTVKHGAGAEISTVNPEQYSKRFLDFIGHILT
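Human PI5P4Kalpha with substrate in 0.038 M HEPES pH 7.4, 0.28 mM EGTA, 0.1% CHAPS, 5% DMSO; reaction started with 5 microM ATP (final), 60 min at room temperature. ADP formed read by ADP-Glo luminescence.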
Pol eta inh: DNA polymerase eta (human) inhibition. actives 1.2% (n = 390,000). Potency, µM (doses to about 114 µM), without a hit: at the top dose activity change, negative = inhibition, hits mostly inhibitors. AID 588591. recombinant Pol eta, fluorescent DNA replication assay; note: potency is the fitted concentration of half-maximal effect; % is set by controls: 0 for no effect and ±100 for the full control effect
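Pol eta at 10 nM preincubated with compounds 15 min at room temperature; reaction started with fluorescent substrate (50 nM final) and read kinetically at 0 and 10 min.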
PI4K2A block: blocks human PI4K2A kinase activity; activity change, negative = inhibition, % at 76.9 µM; actives 0.13% (n = 420,000); AID 1346378; purified PI4K2A, ADP-Glo luminescence, 1 h; stronger effect = lower value; in the data active = activity change below about -50%; inconclusive = mostly about -30% to -49%;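 note: -100% = wells without enzyme as full effect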
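In this quantitative HTS, ADP production by PI4K2A was quantified luminescently after 1 h at ambient temperature; 100 microM adenosine served as plate-quality control.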
Pol iota inh: DNA polymerase iota (human) inhibition; Q9UNA4; Pol iota fluorescent replication assay, 10 min; Potency, µM (highest dose often 115 µM), inactives show at the highest dose activity, negative = inhibition, actives largely listed as inhibitors; actives 1% (n = 390,000); note: potency is the fitted concentration of half-maximal effect
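Pol iota at 10 nM preincubated 15 min with compounds at room temperature; reaction started with fluorescent substrate, 50 nM final. Fluorescence read kinetically at 0 and 10 min; buffer-only wells as negative control.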
POLK inh: blocks human DNA polymerase kappa activity. Potency, µM (doses to about 107 µM), inactives show at the highest dose activity, negative = inhibition, actives largely listed as inhibitors. Q9UBT6. purified Pol kappa, fluorescent DNA synthesis assay, 10 min. actives 0.53% (n = 400,000). AID 588579; note: potency is the fitted concentration of half-maximal effect; % is set by controls: 0 for no effect and ±100 for the full control effect
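Kinetic fluorescence readout at 0 and 10 min followed reaction start with substrate at 50 nM final. Beforehand, enzyme (10 nM Pol kappa) stood 15 min with compound at room temperature; buffer-only wells were negative controls.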
An asterisk follows results filed as active; ? = inconclusive; / = no result shown; [ ] = dose if it differs, or a comment. Unless noted, calls come from the whole dose curve; as a rule, active = well fitted inhibition curve with a large enough effect; inconclusive = small, poorly fitted or top-dose-only effect, or another doubt; inactive = no such curve, though single readings can be large or run the other way.

SMILES	Pol beta inh	PI5P4Ka inh	Pol eta inh	PI4K2A block	Pol iota inh	POLK inh
O=C(Nc1ccc(F)cc1)c1ccc(-n2cnc3cccnc32)cc1	-29%	/	-9%	0	8%	-9%
Cn1c2ccccc2c2cc(/C=N/NC(=O)c3ccc(O)cc3O)ccc21	?	-62*	?	0	?	-28%
COc1ccc2ccc3c(c2c1)N=C[C@]1(O3)N(C)c2ccccc2C1(C)C	14%	?	71µM*	-68*	?	-8%
O=C(CCCC(=O)N1CCc2ccccc21)N1CCc2ccccc21	34%	-6	-15%	2	16%	-19%
O=c1[nH]c(/C=C\c2ccc(O)cc2)nc(O)c1[N+](=O)[O-]	-22%	-89*	?	-10	-27%	-13%
O=C(O)c1ccc(NC2=C(n3nnc4ccccc43)C(=O)c3ccccc3C2=O)cc1	1%	-2	4%	-12	40µM*	-23%
COC(=O)c1sc2cccc(F)c2c1S(=O)(=O)NCc1ccc(Cl)cc1	2%	/	-22%	0	20%	-7%
CN(C)c1ccc(/C=C/c2ccnc3ccccc23)cc1N	/	/	/	/	79µM*	-16%
CCOc1ccccc1NC(=O)C(NS(=O)(=O)c1ccc2c(c1)CCC(=O)N2)c1ccccc1 (stereo not drawn)	25%	/	-14%	-2	11%	-1%
NC(=O)[C@H]1CCCN1C(=O)[C@H](Cc1cnc[nH]1)NC(=O)[C@@H]1CCC(=O)N1	/	/	/	/	/	-15%[12 µM]
CS(=O)(=O)c1cccc(C(=O)Nc2ccc(-c3nc4ccccc4[nH]3)cc2)c1	9%	-5	-11%	3	?	-12%
CN(C)/C=C/C(=O)c1ccc(-c2ccc(Cl)cc2Cl)o1	32µM*	-64*	-19%	-10	92%	-14%
CC(C)(C)c1cc(=O)n(-c2ccccc2)[nH]1	?	-3	?	-54*	7.1µM*	-13%
O=C(CSc1nc2ccccc2n1Cc1ccccc1Cl)N/N=C/c1ccccc1C(=O)O	?	-21	-12%	-3	4%	-3%
Cc1cc(C)c2cccnc2c1O	/	/	/	/	-2%	-14%
Cc1ccc(NC(=O)C2CCN(S(=O)(=O)c3cccc4nonc34)CC2)c(Cl)c1	-23%	/	2%	-1	-5%	-2%
COc1ccc(/C=C2\SC(=O)NC2=S)cc1OC	-2%	-70*	?	-6	68%	?
COc1ccc(-c2nn(-c3ccccc3)cc2C2CC(c3cccs3)=NN2C(=O)CCC(=O)O)cc1 (stereo not drawn)	1%	0	-4%	9	-15%	3%
CSCCC(NS(=O)(=O)c1ccc2c(c1)OCCO2)C(=O)N(C)Cc1ccccc1F (stereo not drawn)	/	-3	-24%	2	6%	-5%
CCCNC(=O)C1(C)CCCN(C(=O)c2cc(C)n(C(C)(C)C)n2)C1 (stereo not drawn)	/	-7	/	-2	/	/
Cc1cc(C)c2c(=O)n(CC(=O)N3CCC(Cc4ccccc4)CC3)sc2n1	12%	/	/	/	/	/
O=c1[nH]c(Nc2ccc(F)cc2)cc2ccccc12	-16%	/	22µM*	-51*	7.1µM*	-6%
O=C(O)COc1ccc(/C=C/C(=O)c2ccc(C3CCCCC3)cc2)cc1	?	5	40µM*	-5	?	-6%
COc1ccc(NC(=O)c2ccco2)cc1NC(=O)COc1ccc(C)cc1C	?	/	?	-5	-7%	2%
N=C1CCC(=N)c2c1c(O)c1ccccc1c2O	40µM*	-72*	13µM*	?	22µM*	22µM*
SMILES	Pol beta inh	PI5P4Ka inh	Pol eta inh	PI4K2A block	Pol iota inh	POLK inh
Cc1ccc(C(=O)Nc2ccc(C(=O)N/N=C/c3cccnc3)cc2)cc1	?	6	-5%	-4	79µM*	-13%
CCOc1ccc(NC(=O)Nc2ccc3c(c2)CCC3)cc1	25µM*	-3	-11%	0	31%	10%
O=C(Nc1ccc(S(=O)(=O)N2CCOCC2)cc1)c1cc(Cl)ccc1NS(=O)(=O)c1ccc(Cl)s1	/	/	/	1	/	/
COc1ccc(NC(=O)c2csnn2)cc1	1%	/	-17%	-4	14%	-2%
CCc1c(O)cc(=O)n(-c2ccccc2)c1-c1ccccc1	22µM*	?	32µM*	0	?	-16%
Cc1ccccc1OCC(=O)Nc1ccc(-c2nc3cc(Cl)cc(Cl)c3o2)cc1	-25%	/	-17%	3	0%	-5%
O=C(N/N=C/c1ccoc1)c1ccccc1F	22µM*	-23	-3%	2	?	-42%
N#Cc1ccc(CSc2nnc(NC(=O)c3ccc4ncsc4c3)s2)cc1	17%	-23	32µM*	0	?	-7%
COc1ccc(CN(C(=O)/C=C/c2ccco2)C2CCS(=O)(=O)C2)cc1OC (stereo not drawn)	6%	-2	5%	-12	79µM*	?
Cc1ccccc1Nc1nn2c(=O)c3ccc(C(=O)NCc4cccs4)cc3nc2s1	20µM*	/	?	-4	79µM*	-1%[60.1 µM]
Cc1ccccc1OCC(=O)Nc1nnc(S(=O)(=O)N(C)c2ccccc2)s1	2%	/	-20%	-3	13%	-19%
CC(C)Cn1c(-c2ccco2)nc2c(c(=O)c3ccccc3n2C)c1=O	40µM*	/	/	/	/	/
COc1cc(/C=C(\C#N)C(=O)Nc2ccccc2)ccc1OCCN1CCOCC1	37%	-6	1%	-4	32%	-1%
Cc1cc(C)cc(S(=O)(=O)N2CCN(c3nc(-c4cccs4)nc4ccccc34)CC2)c1	/	/	/	3	-8%	-18%
COc1ccc(N/C=C2/Sc3ccccc3NC2=O)cc1	-1%	-55*	-7%	-1	-4%	-7%
COc1ccccc1C(=O)Nc1c(C(=O)N(C)c2ccccc2)sc2nc(C)cc(C)c12	35%	/	-12%	0	16µM*	3%
O=C(/C=C/c1ccco1)N(Cc1ccc(Cl)cc1)C1CCS(=O)(=O)C1 (stereo not drawn)	2%	-28	?	-24	40µM*	?
